The list is not random: actives were taken first. Their share in the collection is about 7.3%.
HCMV antiviral = inhibitors of human cytomegalovirus; activity change, negative = inhibition, % at 57.5 µM; 410,000 tested, 4.5% active; HFF cells, HCMV-luciferase reporter, 72 h; hits give low values; in the data active = activity change below about -60%; inconclusive = no clear call, values can overlap the other calls; inactive = above about -39%
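Screen run at 2 compound doses on HFFs infected with reporter HCMV, MOI 1 PFU/cell. Luciferase activity from cell lysates at 72 h post infection gave inhibition relative to buffer-only and Salinomycin wells.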
HCV inhibitor = blocks hepatitis C virus; Potency, µM (doses to about 41.8 µM), actives largely listed as inhibitors; AID 651820; Huh7.5.1 HCVcc-Cre infection, luciferase reporter, 44 h; 340,000 tested, 3.4% active; active = well fitted inhibition curve with a large enough effect; inconclusive = small, poorly fitted or top-dose-only effect, or another doubt; inactive = no such curve, though single readings can be large or run the other way
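Seed cells (1,000/well) for 4 h; treat with compound and infect with HCVcc-Cre, moi about 0.5. Incubate 44 h, then detect luciferase activity.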
VACV Venus inh = inhibitors of vaccinia virus (Venus reporter); Vaccinia virus Venus reporter expression, fluorescence; Potency, µM (doses to about 36.5 µM), usual class: inhibitors; 330,000 tested, 0.46% active; AID 720580; calls by dose curve; tested in A549 cells; also: nearly all actives have a fitted effect of over 30% in size
FMDV inh = foot and mouth disease virus antiviral activity | FMDV antiviral cell-based qHTS | Potency, µM (doses to about 57.9 µM), hits mostly inhibitors | 410,000 tested, 1.2% active | AID 1159524; calls by dose curve; tested in HEK293T cells; also: read-out not given here; nearly all actives have a fitted effect of over 45% in size
Vaccinia mCherry = inhibitors of vaccinia virus infection (mCherry reporter signal). Vaccinia virus mCherry reporter infection, fluorescence. Potency, µM (series often up to 36.5 µM), actives largely listed as inhibitors. 310,000 tested, 0.63% active. AID 720579; calls by dose curve; tested in A549 cells; also: nearly all actives have a fitted effect of over 35% in size
Large screens that a line does not name were inactive.

CN(Cc1cccs1)c1nc(-c2cccnc2)nc2ccccc12	HCV inhibitor inconclusive, FMDV inh 31.6µM
Cc1nc2c(c3c1[nH]c1ccccc13)C(O)CC(C)(C)C2 (configuration not stated)	HCMV antiviral -89.8, HCV inhibitor inconclusive, FMDV inh inconclusive, Vaccinia mCherry inconclusive
COc1ccc(NC(=O)N(C)C[C@H]2Oc3c(NC(=O)c4ccncc4)cccc3C(=O)N([C@H](C)CO)C[C@@H]2C)cc1	none
COCCNC(=O)/C(C#N)=C/c1c(F)cccc1Cl	HCMV antiviral -75
CCOc1cc(C)nc(NCc2ccccc2)n1	none
O=C(N/N=C/c1ccccn1)c1cccc([N+](=O)[O-])c1	none
Cc1ccc(-c2cc(C(F)F)nc(S(C)(=O)=O)n2)cc1	HCV inhibitor inconclusive, FMDV inh 32µM
CCOc1ccccc1CNC(=O)c1cc(-c2ccc(OC)cc2)nc2ccc(C(C)C)cc12	none (no result: HCV inhibitor)
CC1=C(C(=O)OC2CCCC2)C(c2cccc(Cl)c2Cl)CC(=O)N1 (configuration not stated)	HCMV antiviral -75, FMDV inh inconclusive (no result: HCV inhibitor)
CCOc1cc(CNCC2CCCO2)cc(Br)c1OCC(N)=O (configuration not stated)	HCMV antiviral -69.1 (no result: VACV Venus inh, Vaccinia mCherry)
CCN1CC2=C(OC(N)=C(C#N)C2c2cccs2)/C(=C/c2cccs2)C1 (configuration not stated)	HCV inhibitor 22µM, FMDV inh 28µM
O=C(CSC1=NCCS1)Nc1nc2ccccc2s1	HCMV antiviral -68, HCV inhibitor inconclusive, VACV Venus inh inconclusive, Vaccinia mCherry inconclusive
CCc1nnc(NC(=O)CSc2nc3ccccc3s2)s1	none
O=C(CN1CCOCC1)Nc1cc(C(F)(F)F)ccc1Cl	HCMV antiviral -66
CCOc1ccc(N(C(=O)/C=C/C(=O)Nc2cc(C)on2)C(C(=O)NC2CCCC2)c2ccccc2C)cc1 (configuration not stated)	HCMV antiviral -93, FMDV inh inconclusive (no result: VACV Venus inh, Vaccinia mCherry)
O=C(O)C#CC(=O)O	none (no result: HCMV antiviral, HCV inhibitor, FMDV inh)
O=c1[nH]c(O)c(/C=C2/C=CC(c3cc(Cl)ccc3Cl)=N2)c(=O)[nH]1	HCV inhibitor 32µM, FMDV inh inconclusive
O=S(=O)(c1ccccc1)N1CCN=C1SCc1c(F)cccc1Cl	HCMV antiviral -80.0, HCV inhibitor inconclusive
COc1ncccc1C(=O)NC1CCCc2c1cnn2-c1cc(C)cc(C)c1 (configuration not stated)	HCMV antiviral -61.2
CC(=O)c1cccc(NC(=O)CCc2c(C)nc3c(-c4ccc(F)cc4)c(C)nn3c2C)c1	none (no result: HCV inhibitor)
COc1cccc(Nc2nc(-c3ccccc3)nc3ccccc23)c1	HCV inhibitor 10µM
CN1CCN(c2ccc(NC(=O)c3ccco3)cc2Cl)CC1	none (no result: VACV Venus inh, Vaccinia mCherry)
CCOc1ccc(N2C(=O)CC(N)C2=O)cc1 (configuration not stated)	HCV inhibitor 5.01µM (no result: Vaccinia mCherry)
COc1ccc2[nH]c3c(c2c1)CCN1C(=O)C(CC(=O)NCCC2=CCCCC2)C[C@H](C(=O)N2CCCCC2)[C@@]31C (some centres not stated)	HCV inhibitor inconclusive, VACV Venus inh inconclusive, Vaccinia mCherry 10µM
Cc1ccc(-n2nc3c(N4CCC(C(=O)N5CCC(C(N)=O)CC5)CC4)nnc(C)c3c2C)cc1	HCMV antiviral -61 (no result: VACV Venus inh, Vaccinia mCherry)
CCOc1ccc(Br)cc1C(=O)N/N=C/c1cccc(C)n1	none (no result: VACV Venus inh, Vaccinia mCherry)
CC(=O)n1cc([C@H]2C=C(C(=O)NCc3ccccc3)O[C@@H](OCc3ccc(CO)cc3)C2)c2ccccc21	HCV inhibitor inconclusive, VACV Venus inh inconclusive, Vaccinia mCherry inconclusive
C/C(O)=C(/C#N)c1nc2ccccc2[nH]1	VACV Venus inh inconclusive (no result: Vaccinia mCherry)
O=C(N/N=C/c1ccc(-c2ccccc2Cl)o1)c1ccccc1	HCV inhibitor 12.6µM
C/C(Cl)=C\Cn1c(O)c(N=NC(N)=S)c2cc(Br)ccc21	HCMV antiviral -109, HCV inhibitor 11µM, FMDV inh inconclusive (no result: VACV Venus inh, Vaccinia mCherry)
Cc1ccc(NC(=O)Cn2c(=O)n(Cc3ccc4c(c3)OCO4)c(=O)c3ccc(C(=O)NC4CCCCC4)cc32)cc1	none (no result: HCV inhibitor)
CCOc1ccc(C(=O)Nc2ccc(S(=O)(=O)N3C[C@@H]4C[C@@H](C3)c3cccc(=O)n3C4)cc2)cc1	HCMV antiviral inconclusive, HCV inhibitor 1µM, Vaccinia mCherry inconclusive
CC(NC(=S)Nc1ccc(OC(F)F)c(Cl)c1)C(C)(C)C (configuration not stated)	HCMV antiviral inconclusive, HCV inhibitor 11µM, VACV Venus inh inconclusive
COc1cc(Cl)c(C)cc1NC(=O)CSCc1nc(-c2ccc(OC)c(OC)c2)no1	none (no result: HCV inhibitor)
O=C(Nc1cccc([N+](=O)[O-])c1)c1ccc([N+](=O)[O-])o1	HCMV antiviral -86.5, VACV Venus inh inconclusive, FMDV inh inconclusive (no result: HCV inhibitor)
Cc1ccc(CSc2nnc([C@@H]3CCCN3C(=O)OC(C)(C)C)o2)cc1	HCV inhibitor 22.4µM (no result: VACV Venus inh, Vaccinia mCherry)
O=C(CCCSc1nc(-c2ccco2)cc(C(F)(F)F)n1)NCC1CCCO1 (configuration not stated)	HCV inhibitor inconclusive, VACV Venus inh inconclusive (no result: Vaccinia mCherry)
COc1ccc(C(=O)C2CCCN(C/C=C/c3ccccc3OC)C2)c(OC)c1 (configuration not stated)	HCMV antiviral -60.6, HCV inhibitor inconclusive
COc1ccc([N+](=O)[O-])cc1NC(=O)Cc1ccc(C)cc1	none
O=C1CC(c2nc3ccccc3[nH]2)CN1c1cccc(C(F)(F)F)c1 (configuration not stated)	HCMV antiviral -96, FMDV inh inconclusive
COc1ccc(-n2ccnc(NCCc3ccc(S(N)(=O)=O)cc3)c2=O)cc1	none (no result: HCV inhibitor)
Cc1cccc(C(=O)Nc2ccc3nc(SCCOc4ccccc4)sc3c2)c1	none (no result: HCV inhibitor)
Cc1ccc(CCNC(=O)CCN2N=C(c3ccc(C)cc3)CCC2=O)cc1	none (no result: HCV inhibitor)
Cc1ccc(-c2nc(C(Cl)Cl)c3ccccc3n2)cc1	HCV inhibitor 3.5µM (no result: VACV Venus inh, Vaccinia mCherry)
O=C(c1ccc2c(c1)OCO2)N1CCN(c2ccc(C(F)(F)F)cn2)CC1	HCMV antiviral inconclusive, HCV inhibitor inconclusive
CCOc1ccc(Nc2cc(C)nc3c(C)cccc23)cc1	HCMV antiviral -76, HCV inhibitor inconclusive
O=C(N1CCCCC1)N1CCC[C@@H]1c1noc2ccccc12	none (no result: HCV inhibitor, VACV Venus inh, FMDV inh, Vaccinia mCherry)
COc1ccc(-c2csc(NC(=O)c3ccoc3C)n2)cc1	HCMV antiviral inconclusive, HCV inhibitor 11µM
COc1ccc(Nc2nc(N)nc(CN3CCOCC3)n2)cc1	none
COc1ccc([N+](=O)[O-])cc1NC(=O)C(C)N(C)Cc1cccc(OC)c1OC (configuration not stated)	HCV inhibitor 35µM, FMDV inh inconclusive
Cc1ccc(Cl)cc1N(C)C(=O)c1sc2nc3n(c(=O)c2c1C)CCCC3	none (no result: HCV inhibitor)
CN1CCCC(OC(=O)COc2ccccc2)C1 (configuration not stated)	none

High-throughput results: PubChem, National Center for Advancing Translational Sciences (NCATS)
